High-throughput results: PubChem, National Center for Advancing Translational Sciences (NCATS)
Hits are enriched below; roughly 12% of the tested compounds scored in any of these assays.
HP1b chromo inh: HTS for Inhibitors of HP1-beta Chromodomain Interactions with Methylated Histone Tails; Chromobox protein homolog 1 (Homo sapiens), P83916; AlphaScreen HP1-beta / biotin-H3K9me3 peptide binding; Potency, µM (series often up to 114 µM), most hits filed as inhibitors; 390,000 tested, 0.56% active; AID 540317, 2011; further: nearly all actives have a fitted effect of over 70% in size
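AlphaScreen: HP1-beta (50 nM) preformed 30 min with biotin-H3(1-18)K9me3 peptide (50 nM) in PBS pH 7.4, 0.01% Tween-20. Compound added for 30 min at RT, then streptavidin donor/nickel chelate acceptor beads (10 ug/mL) for 30 min.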
BAZ2B inh: qHTS Assay for Inhibitors of BAZ2B; Potency, µM (highest dose often 114 µM), hits mostly inhibitors; AlphaScreen BAZ2B-H3K14Ac peptide displacement; AID 504333, 2011; 360,000 tested, 4.4% active; further: nearly all actives have a fitted effect of over 60% in size
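AlphaScreen luminescence quantifies BAZ2B engagement of H3K14Ac peptide; the protein and biotinylated peptide are both at 50 nM final, buffer PBS pH 7.4 with 0.01% Tween-20, all steps at room temperature.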
G9a inh: qHTS Assay for Inhibitors of Histone Lysine Methyltransferase G9a; Potency, µM (top dose mostly 102 µM), most hits filed as inhibitors; G9a H3K9 monomethylation, AlphaScreen, 2 h; AID 504332, 2011; 350,000 tested, 8.8% active; further: nearly all actives have a fitted effect of over 75% in size
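G9a (20 nM) was preincubated 15 min with compound, then reacted 2 h at room temperature with 500 nM biotin-H3K9 peptide and 20 µM SAM. Monomethyl-H3K9 detected by AlphaScreen using anti-H3K9me1 antibody.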
TDP1 inh: qHTS Assay for Inhibitors of Tyrosyl-DNA Phosphodiesterase (TDP1); Potency, µM (top dose mostly 130 µM), usual class: inhibitors; AID 485290, 2010; 350,000 tested, 0.28% active; Tyrosyl-DNA phosphodiesterase 1 (Homo sapiens), Q9NUW8; recombinant TDP1, AlphaScreen DNA substrate cleavage; further: nearly all actives have a fitted effect of over 40% in size
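AlphaScreen read-out: signal falls as enzyme removes the 3' tyrosine-FITC from a 5'-biotinylated DNA oligo (15 nM, 5 min, RT). Enzyme was E. coli-made recombinant Tdp1 at 1 nM, exposed to compound for 15 min beforehand; beads 10 ug/ml, 10 min.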
Sfp PPTase inh: qHTS Assay for Inhibitors of Bacillus subtilis Sfp phosphopantetheinyl transferase (PPTase) | Potency, µM, actives largely listed as inhibitors | 310,000 tested, 3.5% active | AID 1490, 2009 | 4'-phosphopantetheinyl transferase ffp (Bacillus subtilis), Q9F4F7 | Biochemical Sfp PPTase activity, qHTS;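 further: the enzyme is Sfp with the accession as filed and its product quenches rhodamine fluorescence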
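With Hepes-Na pH 7.6 buffer containing 10 mM MgCl2, Sfp (15 nM) modified BHQ-2-YbbR (12.5 uM) using rhodamine-CoA (5 uM). Two reads 30 minutes apart at 525/598 nm yielded each well's rate.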
JMJD2A Tudor: qHTS Assay for Inhibitors of JMJD2A-Tudor Domain; AlphaScreen JMJD2A-Tudor / H3K4me3 peptide binding; AID 504339, 2011; 390,000 tested, 4.4% active; Lysine-specific demethylase 4A (Homo sapiens), O75164; Potency, µM (series often up to 114 µM), actives largely listed as inhibitors; further: nearly all actives have a fitted effect of over 50% in size
Target sequence (O75164 whole entry, looked up, the tested form may be a part): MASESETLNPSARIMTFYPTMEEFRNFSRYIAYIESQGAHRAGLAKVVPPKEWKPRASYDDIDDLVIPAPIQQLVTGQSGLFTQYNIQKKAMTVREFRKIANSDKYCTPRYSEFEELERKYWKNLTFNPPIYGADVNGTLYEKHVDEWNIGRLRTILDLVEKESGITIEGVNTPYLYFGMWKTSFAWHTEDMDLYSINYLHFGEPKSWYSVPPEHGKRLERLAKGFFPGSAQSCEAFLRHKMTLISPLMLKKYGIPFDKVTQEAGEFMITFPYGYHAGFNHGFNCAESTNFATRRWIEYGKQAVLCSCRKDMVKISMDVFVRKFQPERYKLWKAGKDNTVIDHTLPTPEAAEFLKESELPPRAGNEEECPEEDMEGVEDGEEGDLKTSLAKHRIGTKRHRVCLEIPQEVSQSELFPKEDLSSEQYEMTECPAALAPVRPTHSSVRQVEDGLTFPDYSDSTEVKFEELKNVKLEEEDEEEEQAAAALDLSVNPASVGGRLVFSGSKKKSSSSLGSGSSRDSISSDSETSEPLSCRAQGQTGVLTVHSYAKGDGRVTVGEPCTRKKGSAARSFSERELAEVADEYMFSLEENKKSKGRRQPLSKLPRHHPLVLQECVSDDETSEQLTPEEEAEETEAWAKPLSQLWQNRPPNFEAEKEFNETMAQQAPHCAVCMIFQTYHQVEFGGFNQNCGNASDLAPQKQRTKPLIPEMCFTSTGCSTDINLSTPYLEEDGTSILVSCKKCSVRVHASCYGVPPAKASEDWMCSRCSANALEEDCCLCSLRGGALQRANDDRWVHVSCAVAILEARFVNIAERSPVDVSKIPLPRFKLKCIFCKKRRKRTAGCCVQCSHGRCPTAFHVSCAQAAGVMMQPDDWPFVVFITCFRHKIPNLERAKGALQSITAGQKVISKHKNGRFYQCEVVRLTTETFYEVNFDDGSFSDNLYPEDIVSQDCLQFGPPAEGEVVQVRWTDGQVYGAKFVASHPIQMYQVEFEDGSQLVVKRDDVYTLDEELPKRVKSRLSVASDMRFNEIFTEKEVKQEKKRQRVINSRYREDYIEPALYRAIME
Numbers stand for hits; i = inactive; ? = inconclusive; nt = not tested or not shown; ! = not confirmed by another sample; [ ] = dose if it differs, or a comment. The call rests on the fitted dose curve; in most records, active means well fitted curve in the direction sought with a large enough effect; inconclusive means small, poorly fitted or top-dose-only effect, or another doubt; inactive means no such curve, though single readings can be large; an effect the other way counts as inactive or inconclusive.

SMILES	HP1b chromo inh	BAZ2B inh	G9a inh	TDP1 inh	Sfp PPTase inh	JMJD2A Tudor
O=[N+]([O-])c1cccc(-c2ccc(C(=S)N3CCN(c4ccc(F)cc4)CC3)o2)c1	?	35µM	?	i	i	?
COCCCNC(=O)/C(C#N)=C/c1ccc(OCC(=O)O)c(OC)c1	?	20µM	13µM	i	i	50µM
CCCNC(=S)NNC(=O)c1cc(-c2cccnc2)nc2ccccc12	i	i	i[0.501 µM]	i	i	i
CC(C)(C)OC(=O)NC1CCN(S(=O)(=O)c2ccc3c(c2)OCCO3)CC1	i	i	nt	nt	i	i
O=C1CCCN1CCC1CCN(C2CC(=O)N(c3ccc(F)cc3)C2=O)CC1 (stereo not given)	i	i	14µM	i	i	i
COc1ccc2c(c1)CCc1cn[nH]c1-2	i	i	i	nt	i	?
CCCOc1ccc(C2C(C(=O)c3cc4ccccc4o3)=C(O)C(=O)N2c2cc(C)on2)cc1 (stereo not given)	i	i	32µM	i	i	?
COc1ccc(C)cc1NC(=O)CSc1nc(=O)n(Cc2cccnc2)c2c1CCC2	i	i	i	i	nt	?
Cc1cc(NC(=O)COC(=O)C2=NN(c3ccccc3)C(=O)CC2)c([N+](=O)[O-])cc1C	i	nt	nt	i	nt	i
COc1ccccc1NS(=O)(=O)c1cc(NC(=O)c2cccs2)ccc1N1CCCCC1	i	i	i	i	i	i
COc1ccc(Br)cc1/C=N/NC(=O)CN1CCCCC1	i	i	nt	nt	i	i
C/C(=N\NC(=O)c1ccccc1)c1ccc2c(c1)OCO2	i	?	i	?	i	i
COc1ccc(N2CCN(c3oc(COc4ccccc4)nc3C#N)CC2)cc1	?	10µM	10µM	i	i	?
Cc1ccc(NC(=S)N/N=C/c2c(C)[nH]c3ccccc23)cc1	?	44.7µM	50.1µM	i	i	44.7µM
COC(=O)c1c(SC)nc2ccccc2c1OCc1ccc(C)cc1C	i	i	i	i	nt	i
CCOC(=O)c1cnc(SC2CC(=O)N(c3ccc(OC)c(OC)c3)C2=O)nc1N (stereo not given)	i	i	20µM	i	i	i
COc1cccc(C2NC(=S)NC(C)=C2C(=O)c2ccccc2)c1OC (stereo not given)	i	?	22µM	i	i	i
O=C1Nc2cccnc2Sc2ccccc21	i	i	28.2µM	i	i	i
CCc1ccc(CNC(=O)c2cccc(-n3c(C)nc4cccnc43)c2)cc1	i	i	i	i	nt	i
COc1ccccc1C(=O)CN1C(=O)NC2(CCc3ccccc32)C1=O (stereo not given)	i	i	50µM	i	nt	i
COc1cc(C(=O)Nc2ccc(N(C)C)cc2)cc(OC)c1OC	i	?	44.7µM	i	i	?
C[C@H](CO)N1C[C@H](C)[C@@H](CN(C)C(=O)Nc2ccc(C(F)(F)F)cc2)Oc2ccc(NC(=O)C3CCCCC3)cc2C1=O	i	nt	nt	i	nt	i
COc1ccc(-n2c(NN)nc3sc4c(c3c2=O)CCCC4)cc1	i	i	50µM	i	i	i
O=C(CC1N=C2c3ccccc3N=C(SCC(=O)Nc3ccc(F)cc3)N2C1=O)NCc1ccco1 (stereo not given)	i	i	i	i	nt	i
COC(=O)c1ccc(CSc2nc(C)nc3sc(C)c(C)c23)o1	i	?	?	i	25µM	i
SMILES	HP1b chromo inh	BAZ2B inh	G9a inh	TDP1 inh	Sfp PPTase inh	JMJD2A Tudor
CC(=O)Nc1ccc(NCC(=O)c2ccccc2)cc1	i	i	?	i	i	i
CCn1c(C)c(C(C)=O)c(N2CCCCC2)nc1=S	i	i	45µM	i	i	i
NC(=O)NCCc1ccccc1	i	i	i	nt	i	i
CCC(=O)c1ccc(OCC(=O)OC(C)C(=O)Nc2c(C)n(C)n(-c3ccccc3)c2=O)cc1 (stereo not given)	i	nt	nt	nt	nt	i
CCCC[C@@H]1C[C@H]1C(NC(=O)Cc1ccccc1)c1ccc(-c2ccccc2)cc1 (stereo not given in full)	nt	nt	nt	i	i	nt
NC(=O)NC(=O)CC1S/C(=N/N=C/c2ccccc2)NC1=O (stereo not given)	i	i	i	i	i	i
CCOCCCNC(=O)C(c1ccc(OC)cc1)N(Cc1cccs1)C(=O)c1ccccn1 (stereo not given)	i	i	i	i	i	i
CN(C)c1ccc(N=C/C=C2/N(C)c3ccccc3C2(C)C)cc1	?	20µM	7.1µM	i	i	40µM
CCOC(=O)C1C(=O)CC(C)(O)C(C(=O)OCC)C1c1ccc(N(CC)CC)cc1 (stereo not given)	i	i	14.1µM	i	i	i
C#CC(N)CCC(=O)O (stereo not given)	nt	nt	i	i	nt	nt
c1ccc(COc2ccccc2CNc2nn[nH]n2)cc1	i	i	?	i	i	i
CSc1ccccc1NC(=O)CN1CCN(Cc2ccccc2)CC1	nt	i	i	i	i	nt
Cc1ccc(C)c(N2CCN(C(=O)Cn3ncc4c([nH]c5ccc(C)cc54)c3=O)CC2)c1	i	i	71µM	i	i	i
Cc1ccc(NCc2nc3ccccc3n2CCOc2ccccc2)cc1	i	22.4µM	2.24µM	i	?	15.8µM
CCN(CC)CCNC(=O)c1ccc(CSc2nc3ccncc3n2Cc2cccc(F)c2)cc1	i	i	i	i	nt	i
Cc1c(-c2ccc(Cl)cc2)oc(=O)c2c(N)n(-c3ccccc3)nc12	i	50.1µM	i	50.1µM	i	i
Cc1cc(OCC(=O)NNC(=O)c2cccs2)ccc1Br	i	i	i	nt	i	i
COC(=O)c1cc(C(=O)c2c(C)cc3ccccn23)cc([N+](=O)[O-])c1	?	?	32µM	nt	i	45µM
Cc1ccc(CN(C)C(=O)c2ccccc2Oc2ccccc2)o1	i	i	?	i	14.1µM	?
CC(C)CC1=NN(C(=O)c2ccncc2)C(O)(C(F)(F)F)C1 (stereo not given)	i	i	i	i	i	40µM
CCOc1ccccc1N1CSC2=C(C#N)C(c3c(OC)ccc4ccccc34)CC(=O)N2C1 (stereo not given)	?	50µM	0.56µM	i	3.2µM	35µM
CCc1ccc(C(=O)c2cn(CC(=O)Nc3ccc(F)cc3)c3ccc(F)cc3c2=O)cc1	i	i	i	i	nt	i
CC(OC(=O)C1CCCC1)C(=O)Nc1ccc(C(N)=O)cc1 (stereo not given)	i	i	i	nt	nt	i
O=C(CCN1C(=O)/C(=C/c2ccccc2Cl)SC1=S)Nc1ccccc1C(=O)O	i	35µM	i[2.33 µM]	nt	i	?
CCCn1c(=S)[nH]c2cc(OC)c(OC)cc2c1=O	i	i	i	i	i	i
Cc1cc2nc(SCCOC(=O)Nc3ccc(Cl)cc3)nc(C)c2cc1C	i	i	2µM	i	i	i
CCOc1ccc(CC(=O)NCCS(=O)(=O)N2CCN(c3ccc(OC)cc3)CC2)cc1	i	i	i	i	nt	i
